Screening results from PubChem BioAssay.
This is a sample that favours compounds with a hit; in the whole collection about 19% have one here.
TGFb SMAD3 inh = blocks TGF-b signaling; HepG2 CAGA-GFP TGF-b/SMAD3 reporter, GFP fluorescence, 18 h; TGF-beta stimulated, 500 pg/mL final; Potency, µM (highest dose often 46.1 µM), usual class: inhibitors; 410,000 tested, 1.2% active; note: nearly all actives have a fitted effect of over 65% in size
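HEPG2 CAGA-GFP, 1000 cells/well; 2 h settle, 37 C; cpd via pin tool; TGF-b 500 pg/mL final; 18 h, 37 C; GFP imaging ex488/em500-530; %Activity normalised to -TGF-b and +DMSO controls; CRC fit, curve class.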
S-ASM inh = human S-ASM enzyme inhibition. P17405. placental ASM, HMU-PC fluorogenic substrate, 60 min. Potency, µM (top dose mostly 57.5 µM), actives largely listed as inhibitors. 340,000 tested, 0.006% active. AID 504937
Target sequence (P17405 47-631 limits assumed): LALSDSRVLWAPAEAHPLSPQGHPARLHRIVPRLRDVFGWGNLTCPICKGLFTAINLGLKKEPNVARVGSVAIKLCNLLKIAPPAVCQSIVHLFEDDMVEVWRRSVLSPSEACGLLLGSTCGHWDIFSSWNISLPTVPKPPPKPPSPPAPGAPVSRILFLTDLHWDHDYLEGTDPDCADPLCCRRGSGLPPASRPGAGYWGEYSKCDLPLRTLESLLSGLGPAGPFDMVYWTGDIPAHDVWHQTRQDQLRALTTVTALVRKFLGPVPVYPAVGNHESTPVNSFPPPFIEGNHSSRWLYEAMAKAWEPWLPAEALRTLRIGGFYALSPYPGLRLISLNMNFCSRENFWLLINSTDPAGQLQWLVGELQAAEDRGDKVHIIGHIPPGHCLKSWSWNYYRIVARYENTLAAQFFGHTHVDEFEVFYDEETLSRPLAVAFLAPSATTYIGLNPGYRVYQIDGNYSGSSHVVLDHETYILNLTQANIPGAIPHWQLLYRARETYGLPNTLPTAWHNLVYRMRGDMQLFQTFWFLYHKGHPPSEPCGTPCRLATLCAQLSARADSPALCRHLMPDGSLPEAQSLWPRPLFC
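qHTS format. ASM enzyme prepared from human placenta hydrolyses the fluorogenic substrate HMU-PC0 (9 uM final) over 60 min at 37 °C after a 10 min compound preincubation.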
IL1B secr inh = blocks inflammasome-driven IL-1 beta release; activity change, % at 57.5 µM; THP-1 LPS/ATP IL-1B secretion, AlphaLISA, 16 h; active compounds read low; 360,000 tested, 4.7% active; in the data active = activity change below about -50%; inconclusive = mostly about -30% to -49%
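THP-1 cells pretreated 1 hr with compounds (up to 57.5 uM final), then stimulated with LPS (250 ng/mL final) plus ATP (1.25 mM final); secreted IL-1B measured by AlphaLISA after 16 hr, decreased signal indicating inhibition.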
TDP1 cell noCPT = qHTS for Inhibitors of human tyrosyl-DNA phosphodiesterase 1 (TDP1): qHTS in cells in absence of CPT. DT40 Tdp1-/- hTDP1 cells, no CPT, ATP luminescence, 48 h. Potency, µM (top dose mostly 46.2 µM), most hits filed as inhibitors. 420,000 tested, 15% active. AID 686978, 2013; note: nearly all actives have a fitted effect of over 55% in size
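Stably hTDP1-transfected Tdp1-null chicken DT40 cells were treated with library compounds minus camptothecin and grown for at least 48 hr at 37 °C, after which cellular ATP was quantified by luminescence.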
TDP1 cell CPT = DT40-hTDP1 cell growth loss with CPT; Potency, µM (highest dose often 46.2 µM), actives largely listed as inhibitors; AID 686979; 420,000 tested, 12% active; chicken DT40 Tdp1-/-;hTDP1 cells + 20 nM CPT, ATP luminescence, 48 h; note: nearly all actives have a fitted effect of over 55% in size
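Chicken DT40 Tdp1-/- cells stably complemented with human TDP1 were seeded at 400 cells/well in medium containing 20 nM camptothecin, exposed to pin-transferred compounds, and grown at 37 °C for at least 48 hr. Viability was read as ATP luminescence.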
HepG2 tox = counter-screen for TGF-b inhibitors: cytotoxicity in HepG2 cells | HepG2 CAGA-GFP viability, ATP luminescence, 18 h | Potency, µM (highest dose often 46.1 µM), usual class: cytotoxic | 410,000 tested, 0.76% active | AID 588856
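CellTiter-Glo luminescence gave cytotoxicity after 18 hours at 37 degrees C. The cells were HepG2 CAGA-GFP in 1% FBS DMEM, stimulated with 500 pg/mL TGF-beta after compound addition. %Activity was normalised to no-cell wells (complete cell-killing) and DMSO (no toxicity), and curves were fitted and classified.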
Hits are given with their value; 0 = inactive; ? = inconclusive; - = no result given; ! = a repeat was not active; [ ] = dose if it differs, or a comment. Unless noted, calls come from the whole dose curve; as a rule, active = well fitted curve in the direction sought with a large enough effect; inconclusive = small, poorly fitted or top-dose-only effect, or another doubt; inactive = no such curve, though single readings can be large; an effect the other way counts as inactive or inconclusive.

SMILES	TGFb SMAD3 inh	S-ASM inh	IL1B secr inh	TDP1 cell noCPT	TDP1 cell CPT	HepG2 tox
CC(C)(C)c1ccc(C(=O)/C=C2\NC(=O)CS2)cc1	0	0	0	18µM	15µM	0
COC(=O)C(Cc1ccc(OC(=O)c2ccc(C(F)(F)F)cc2)cc1)N1Cc2ccccc2C1=O (centres undefined)	0	0	0	18µM	16µM	0
COc1ccc(C(=O)C2CCCN(Cc3cccn3-c3nccs3)C2)cc1F (centres undefined)	?	0	-83.8	20.6µM	23.1µM	0
CCN(CC)S(=O)(=O)c1cc(NC(=O)CNc2cccc(S(=O)(=O)N3CCOCC3)c2)ccc1C	?	0	0	2.1µM	5.2µM	0
Cc1ccc(S(=O)(=O)Nc2ccc(Cl)cc2O)cc1	-	-	0	?	?	-
CCN(CC)S(=O)(=O)c1ccc(N/N=C(\C)c2ccc(OC)cc2O)nc1	8.9µM	0	0	29µM	3.3µM	0
CCn1c(=O)[nH]c(=O)c2c(N)c(C(=O)c3cc(F)ccc3F)sc21	11.2µM	0	0	0	0	0
O=C(COC(=O)CNC(=O)c1ccccc1Cl)Nc1ccccc1Cl	0	0	-	-	-	0
CCOC(=O)c1c(C)oc2ccc(OCc3cc(C(=O)OC)oc3C)cc12	0	0	0	13µM	18µM	0
C[C@@H](C(=O)N=c1sc2ccccc2n1C)N1C(=O)C2CC=CCC2C1=O (some centres undefined)	0	0	0	?	0	0
CNC(=S)N1CCC(C(=O)c2ccc(Cl)cc2)CC1	0	-	0	0	0	0
CN1CCN(C2=C(Cl)C(=O)N(c3cccc(Cl)c3)C2=O)CC1	0	0	0	0	0	0
COc1cccc(-n2cc(C(=O)NCc3ccc(C)cc3)c3ccccc3c2=O)c1	0	-	-	?	14.6µM	0
O=C(NC1C/C=C\C(c2ccccc2)N(c2ccccc2)C(=O)C1)OCC1c2ccccc2-c2ccccc21 (centres undefined)	?	0	?	0.16µM	0	0
CCCNC(=O)OCc1cccnc1Sc1ccc(C)cc1	0	0	0	15µM	?	0
CC(=O)N1CCN(c2ccc(NC(=S)NC(=O)c3ccc(C)c([N+](=O)[O-])c3)cc2)CC1	0	0	0	?	0	0
OCCN1CCN(CC(O)COc2ccc(-c3ccccc3)cc2)CC1 (centres undefined)	0	0	0	?	?	0
Clc1ccc(-c2nc3c4ccccc4ccn3c2Cc2ccsc2)cc1	-	-	0	10µM	10µM	-
CCOC(=O)C(C)Sc1nc(-c2ccccc2Cl)cc(-c2ccccc2)c1C#N (centres undefined)	0	-	-	?	13µM	0
CCC1CCc2sc(C(=O)NCC(c3ccc(OC)cc3)N3CCOCC3)cc2C1 (centres undefined)	?	0	0	13µM	23µM	0
COC(=O)NC(=S)Nc1ccc(Oc2ccc(Cl)cc2)c(Cl)c1	0	0	0	?	?	0
OC(CNCC1COc2ccccc2O1)COc1ccc(Cl)cc1 (centres undefined)	?	0	0	0	0	0
O=C(c1cccc(Br)c1)c1nc2ccccc2[nH]c1=O	0	-	0	0	0	0
O=C(Nc1ccc2c(c1)CN(Cc1ccco1)CC2)C1CCCO1 (centres undefined)	0	0	0	0	0	0
CCCCn1c(N)c(N(C)C(=O)c2ccccc2Oc2ccccc2)c(=O)[nH]c1=O	0	0	0	0	0	0
SMILES	TGFb SMAD3 inh	S-ASM inh	IL1B secr inh	TDP1 cell noCPT	TDP1 cell CPT	HepG2 tox
CCOc1ccc(CCNC(=O)C2Cc3ccccc3N2C(=O)CC)cc1OCC (centres undefined)	0	-	-	0	?	0
COc1ccc(C2c3[nH]c4ccccc4c3CCN2CCCn2cccn2)c(C)c1C (centres undefined)	0	0	0	13µM	12µM	0
O=C(NC1CCCCCC1)c1ccco1	0	0	0	0	0	0
Cc1c(C=NNC(=O)c2ccc(Br)cc2)c2ccccn2c1C(=O)c1ccncc1	0	0	0	?	0	0
Cc1cc(C)nc(NS(=O)(=O)c2ccc(NC(=O)c3ccc(S(=O)(=O)N4CC(C)OC(C)C4)cc3)cc2)n1 (centres undefined)	0	0	0	0	0	0
COc1ccc(NC(=O)NNC(=O)COc2ccc(Cl)cc2C)cc1OC	0	0	0	0	0	0
Cc1ccc(C)c(N2CCN(C(=O)CCc3nnc4n(C)c(=O)c5ccccc5n34)CC2)c1	0	-	-	?	?	0
C(=C\c1ccc2ccccc2n1)/c1ccccc1	?	0	0	?	?	10µM!
Cc1nn2c(NCCCN(C)C)c3c(nc2c1-c1ccccc1)CCCC3	?	0	0	?	?	0
COc1ccccc1N1CCN(C(=O)c2cc(-c3ccccc3O)on2)CC1	0	0	0	18.4µM	20.6µM	0
NS(=O)(=O)c1cccc(NC(=O)CN2CCN(S(=O)(=O)c3ccc4c(c3)OCCO4)CC2)c1	0	0	0	0	0	0
CCCC(=O)N1CCN(c2nc(CC(C)C)c3c(c2C#N)CCC3)CC1	0	0	-72	23µM	?	0
O=C(Nc1nnc(-c2ccccn2)o1)c1ccc(Br)cc1	?	0	0	18.4µM	?	0
CC(C)(C)OC(=O)NCCCC[C@H](NC(=O)c1nc[nH]c1C(=O)NC(c1ccccc1)c1ccccc1)C(=O)OC(C)(C)C	?	0	0	?	15µM	0
Cc1ccc(C(=O)Nc2cc3c(cc2C)n(C)c(=O)c(=O)n3C)cc1	-	-	-	0	0	0
CCCc1cc(=O)[nH]c(SCC(=O)Nc2cc(S(=O)(=O)N3CCOCC3)ccc2N(CC)CC)n1	0	0	0	0	0	0
COc1ccc(NC(=O)CC2CC3CCC2C3)cc1S(=O)(=O)N1CCOCC1 (centres undefined)	?	0	0	0	0	0
O=C(/C(=N/N=C/c1ccc(O)c(O)c1)c1ccccc1)c1ccccc1	?	?	-76	8.2µM	7.3µM	0
O=C(Nc1ccc(F)c(Cl)c1)C1CCCCC1	0	0	0	0	0	0
CN1C2CCC1/C(=C/c1cccn1C)C(=O)/C2=C\c1cccn1C	0	0	0	16µM	23µM	0
COc1ccc(OCC(O)CNC(=O)Nc2ccc(C(C)(C)C)cc2)cc1 (centres undefined)	?	0	0	0	0	0
CCc1cc2c(-c3ccccc3)cc(=O)oc2cc1OCC(=O)NCC1CCC(C(=O)O)CC1 (centres undefined)	0	0	0	0	0	0
COC(=O)c1cccc(NC(=O)c2ccc3c(c2)C(=O)N(C(C)(C)C)C3=O)c1	0	0	-53.6	?	0	0
O=C(NCC1CC1)C1(C(F)(F)F)CC(CCc2ccccc2)CCCO1 (centres undefined)	?	0	0	20.6µM	20.6µM	0
